Screening data deposited in PubChem BioAssay by Sanford-Burnham Center for Chemical Genomics.
Only some compounds are listed: those with a hit (about 28% of all), similar ones and a draw of the others.
CYP2C9 inhib: inhibitors of human CYP2C9; inhibition, % at 5 µM; CYP2C9 Supersomes, luciferin-H conversion, luminescence; actives 20% (n = 96,000);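 active means blocking of liver enzyme CYP2C9 beyond about 50% at 5 µM, limit read from the data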
CYP2C19 activ: activators of human cytochrome P450 2C19 | AID 1025 | P33261 | 96,000 tested, under 10 active | activation factor at 5 µM | recombinant CYP2C19, luciferin-H EGE luminescence; hits give high values; 0 = fully inhibited enzyme, 1 = untreated enzyme;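 active means activation factor of at least 2 at 5 µM in the primary screen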;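 further: 0 = wells with 2.5 mM tranylcypromine and 1 = vehicle-only wells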
Mac1 fbg inh: inhibitors of human CD11b/CD18 binding to fibrinogen; AID 1497; actives 0.54% (n = 93,000); inhibition, % at 10 µM; K562 CD11b/CD18 adhesion to fibrinogen, ATPlite luminescence; Mn2+ added to activate the integrin;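 active means primary inhibition of 50% or more at 10 µM, then 40% or more on retest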
Target sequence (P05107 whole entry, looked up, other chains not shown): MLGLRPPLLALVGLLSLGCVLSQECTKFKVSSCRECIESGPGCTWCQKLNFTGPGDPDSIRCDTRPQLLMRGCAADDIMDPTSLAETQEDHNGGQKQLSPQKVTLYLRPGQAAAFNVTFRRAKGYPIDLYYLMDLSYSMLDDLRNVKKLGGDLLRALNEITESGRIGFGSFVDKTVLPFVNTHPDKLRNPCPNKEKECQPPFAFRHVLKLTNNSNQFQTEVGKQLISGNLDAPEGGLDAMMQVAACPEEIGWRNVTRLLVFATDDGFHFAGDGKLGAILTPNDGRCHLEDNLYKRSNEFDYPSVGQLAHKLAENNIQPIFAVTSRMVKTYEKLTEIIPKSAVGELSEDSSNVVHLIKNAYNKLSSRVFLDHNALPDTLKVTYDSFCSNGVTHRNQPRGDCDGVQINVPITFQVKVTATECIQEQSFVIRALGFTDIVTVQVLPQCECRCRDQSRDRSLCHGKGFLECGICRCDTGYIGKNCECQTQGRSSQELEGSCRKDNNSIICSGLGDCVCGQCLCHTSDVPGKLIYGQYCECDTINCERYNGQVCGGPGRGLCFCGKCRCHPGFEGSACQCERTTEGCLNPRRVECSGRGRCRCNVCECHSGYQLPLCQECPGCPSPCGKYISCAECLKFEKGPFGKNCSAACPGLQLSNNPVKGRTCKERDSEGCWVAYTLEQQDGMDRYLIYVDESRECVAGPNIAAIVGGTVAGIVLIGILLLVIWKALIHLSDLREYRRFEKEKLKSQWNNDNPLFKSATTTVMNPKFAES
Mac1 fbg enh: CD11b/CD18-fibrinogen binding enhancement; P05107+P11215; K562 CD11b/CD18 adhesion to fibrinogen, ATPlite luminescence; activation, % at 10 µM; actives 0.07% (n = 93,000); AID 1499;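 active means 10 µM primary screen giving 50% or more activity, confirmed by 40% or more on retest at that dose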
CYP2C19 inh: human CYP2C19 inhibition. CYP2C19 Supersomes, luciferin-H EGE luminescence, 30 min. inhibition, % at 5 µM. actives 21% (n = 96,000);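 active means CYP2C19 inhibition above a set limit at 5 µM in the primary screen, cut at about 50% in these data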;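 further: plate controls were negative control wells for no effect and 2.5 mM tranylcypromine positive control for full effect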
CYP2C9 act: increases human cytochrome P450 2C9 activity; AID 1024; P11712; activation factor at 5 µM; recombinant CYP2C9, luciferin-H conversion, luminescence; hits give high values; factor 1 = untreated enzyme, 0 = blocked; actives 1.4% (n = 96,000);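 active means activation factor of 2 or more for CYP2C9 at a 5 µM dose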;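 further: 0 = sulfaphenazole-blocked wells and 1 = vehicle-only wells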
Numbers without * were called inactive; nt = no result shown.

SMILES | CYP2C9 inhib | CYP2C19 activ | Mac1 fbg inh | Mac1 fbg enh | CYP2C19 inh | CYP2C9 act
CC(C)CC(=O)Nc1nc(=S)ss1 | 69* | 0.6 | 75* | -6 | 43 | 0.3
Cc1cc(C(=O)Cn2nnc3ccccc3c2=O)c(C)n1-c1ccccc1F | 4 | 0.5 | 66 | -9 | 52* | 1
Cc1ccccc1-c1noc(C23CC4CC(CC(C4)C2)C3)n1 | -1 | 1 | 0 | -2 | 0 | 1
COCC(=O)Nc1nnc(CCc2ccccc2)s1 | 6 | 0.8 | -11 | 2 | 21 | 0.9
CC(=O)Nc1cccc(OCC(=O)Nc2ccccc2)c1 | -26 | 0.7 | 8 | 2 | 34 | 1.3
Cc1nc(-c2cccc(NS(=O)(=O)c3ccccc3)c2)cs1 | 77* | 0 | 0 | -4 | 97* | 0.2
Cc1cc(OCc2nc(-c3cccs3)no2)cc(C)c1Cl | 48 | 0.5 | 5 | 4 | 50* | 0.5
Cc1cc(C)nc(SCc2nnc(SCc3ccccc3Cl)o2)n1 | -29 | 0.2 | -6 | 0 | 78* | 1.3
CCOc1ccc(NC(=O)CSc2nnc(C34CC5CC(CC(C5)C3)C4)n2C)cc1 | 43 | 0.8 | -6 | 7 | 23 | 0.6
COCC(C)NS(=O)(=O)c1ccc(C)cc1 (centres undefined) | -8 | 0.8 | 1 | 0 | 17 | 1.1
O=C(O)CSCC(=O)Nc1ccc(C2CCCCC2)cc1 | 64* | 1 | 6 | -4 | 3 | 0.4
CC(C)(C)NS(=O)(=O)c1ccc(CCC(=O)NCc2cccnc2)cc1 | 87* | 0.6 | -12 | 2 | 36 | 0.1
C=CCNc1nc(Cl)nc(Nc2ccc(OCC)cc2)n1 | nt | nt | -12 | 39 | nt | nt
COC(=O)c1sc(NC(=O)CSc2nnnn2-c2ccc(C)cc2C)nc1C | 2 | 0.5 | 3 | -1 | 48 | 1
CC(C)N1CC=C2C(C#N)=C(N)C(C#N)(C#N)C(c3ccccc3)C2C1 (centres undefined) | 4 | 1 | -40 | 7 | 3 | 1
COC(=O)C1=C(N)Oc2cc(C)n(CC3CCCO3)c(=O)c2C1c1ccc(Cl)c(Cl)c1 (centres undefined) | 81* | 0.3 | 10 | 3 | 72* | 0.2
O=S(=O)(NC1CC1)c1ccc(S(=O)(=O)N2CCCc3ccccc32)cc1 | 78* | 0.1 | 25 | 1 | 90* | 0.2
Cc1cccc2nc(CSc3nnnn3-c3ccccc3)cn12 | 37 | 0.2 | 10 | -4 | 84* | 0.6
COC(=O)Nc1ccc(S(=O)(=O)Nc2ccccc2F)cc1 | 24 | 0.5 | -6 | -2 | 50* | 0.8
Cc1ccccc1NC(=O)Nc1cccs1 | 7 | 0.9 | -9 | 4 | 12 | 0.9
CCCC/S(CC1CC1(Cl)Cl)=N\S(=O)(=O)c1ccc(C)cc1 (centres undefined) | 6 | 1 | 35 | -2 | -2 | 0.9
Clc1ccc(CSc2nnc(-c3ccncc3)o2)c(Cl)c1 | 70* | 0.2 | -3 | -2 | 81* | 0.3
O=C(CCNS(=O)(=O)c1ccc(Br)s1)Nc1ccc(Cl)cc1 | -100 | 0.6 | 8 | 1 | 42 | 2*
S=c1[nH]nc(COc2ccc(Cl)cc2)o1 | 14 | 1.1 | 3 | -1 | -11 | 0.9
O=C(NCCc1ccc(Cl)cc1)C1CCC(=O)N1C1CCCC1 (centres undefined) | -134 | 0.7 | nt | nt | 26 | 2.3*
SMILES | CYP2C9 inhib | CYP2C19 activ | Mac1 fbg inh | Mac1 fbg enh | CYP2C19 inh | CYP2C9 act
CCOCc1nnc(NC(=O)c2c(OC)cccc2OC)s1 | 0 | 0.9 | -20 | -2 | 8 | 1
CCOC(=O)c1ccc(S(=O)(=O)N2CCN(CC(=O)NC(=O)NC(C)(C)C)CC2)cc1 | 72* | 1.1 | -4 | -2 | -8 | 0.3
COc1ccccc1N1CCN(C(=O)c2cc(C3CC3)on2)CC1 | 77* | 0.2 | 1 | -4 | 81* | 0.2
CCOc1cc(/C=C\[N+](=O)[O-])ccc1OCC(=O)Nc1ccccc1C | 14 | 0.9 | 3 | 0 | 11 | 0.9
CN(C)S(=O)(=O)c1cccc(C(=O)OCC(=O)Nc2ccccc2OC(F)F)c1 | 6 | 0.9 | -11 | -7 | 7 | 0.9
O=C(c1ccc(-c2ccccc2)cc1)N1CCN(Cc2ccccn2)CC1 | -9 | 1 | 10 | -4 | -4 | 1.1
